Where “and” joins values, the source holds several entries; their conditions need not be identical. Equal values may be shown once. Where a name gives a salt, the structure may show the parent alone. ± gives the standard deviation of the averaged measurements.
These compounds were tested on Listeria monocytogenes 10403S (assay: growth inhibition relative to ceftriaxone-alone control; higher = stronger potentiation of ceftriaxone growth inhibition). Details: 10 µM; ceftriaxone 1 ug/ml; 12 h.
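Note: End-point A600 read in BHI broth at 37 °C with 2% DMSO, inhibition computed as (1 − OD with compound plus ceftriaxone ÷ OD with ceftriaxone only) × 100.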

| Structure (SMILES) | growth inhibition |
| --- | --- |
| Cc1cccc(Nc2ncc(-c3ccccc3)o2)c1 | -0.369 ± 0.46% |
| CN1CC[C@H](c2c(O)cc(O)c3c(=O)cc(-c4ccccc4Cl)oc23)[C@H](O)C1 [Flavopiridol HCl] | 10.3 ± 6.8% |
| CNC(=O)c1sc(-n2cnc3cc(OC)c(OC)cc32)cc1OCc1ccccc1C(F)(F)F | -11 ± 18% |
| CNC(=O)c1cncc(/C=C/c2c(C)cccc2C)c1 | -1.2 ± 3.7% |
| CC(C)n1nc(-c2cc3cc(O)ccc3[nH]2)c2c(N)ncnc21 | 16.2 ± 10% |
| COc1ccc(-c2ccc3c(N4CCOCC4)nc(N4C[C@@H](C)O[C@@H](C)C4)nc3n2)cc1CO | -4.35 ± 2.4% |
| CC(C)=Cc1cccc2c1/C(=N/Nc1ccc(S(N)(=O)=O)cc1)C(=O)N2 | -2.72 ± 0.38% |
| CNC(=O)c1cncc(/C=C/c2c(Cl)cccc2Cl)c1 | -4.82 ± 4.5% |
| CCn1c(-c2nonc2N)nc2cnc(Oc3cccc(NC(=O)c4ccc(N(C)C)cc4)c3)cc21 | -5.93 ± 1.5% |
| CCN1CCC(C(=O)Nc2n[nH]c3nnc(-c4cccc(F)c4F)cc23)CC1 | 0.339 ± 3.9% |
| O=C(NCc1ccccc1)c1csc(Nc2ccncn2)n1 [Thiazovivin] | 5.95 ± 11% |
| CC1=C(C(=O)Nc2ccc3[nH]nc(C)c3c2)C(c2ccc(C(F)(F)F)cc2)CC(=O)N1 (stereo not drawn) | -1.71 ± 13% |
| COc1cc(Nc2ncc(F)c(Nc3ccc4c(n3)NC(=O)C(C)(C)O4)n2)cc(OC)c1OC | 9.08% and 0.52% |
| O=C(Nc1ccc(OC(F)(F)F)cc1)c1sccc1NCc1ccnc2ccccc12 | 35.9 ± 3.9% |
| C[C@@H]1CCN(C(=O)CC#N)C[C@@H]1N(C)c1ncnc2[nH]ccc12 | 11.4% and 15.6% |
| O=C(NOC[C@H](O)CO)c1ccc(F)c(F)c1Nc1ccc(I)cc1F | 78.4 ± 6.9% |
| CS(=O)(=O)CCNCc1ccc(-c2ccc3ncnc(Nc4ccc(OCc5ccccc5)c(Cl)c4)c3c2)o1 | -9.81 ± 12% |
| O=C1NC(=O)C(N2CCc3ccccc32)=C1c1ccc(Cl)cc1 | 14.5 ± 6% |
| Cn1cc(-c2ccc3ncc(Cc4ccc5ncccc5c4)n3n2)cn1 | -1.22 ± 3.1% |

| Structure (SMILES) | growth inhibition |
| --- | --- |
| Nc1nccc(Oc2ccc(NC(=O)c3c[nH]cc(-c4ccc(F)cc4)c3=O)cc2F)c1Cl | 1.11 ± 36% |
| COc1cc2c(Nc3ccc(NC(=O)c4ccccc4)cc3)ncnc2cc1OCCCN1CCOCC1 | 24.9 ± 20% |
| CCc1cccc(CC)c1NC(=O)N1Cc2[nH]nc(NC(=O)c3ccc(N4CCN(C)CC4)cc3)c2C1 | 33.1 ± 4.9% |
| CCN(CC)Cc1ccc(Nc2nccc(-c3cnn4ncccc34)n2)cc1 | -11.5 ± 14% |
| NC1(c2ccc(-c3nc4ccn5c(=O)[nH]nc5c4cc3-c3ccccc3)cc2)CCC1 | 86.41 ± 0.47% |
| CC[C@@H]1C(=O)N(C)c2cnc(Nc3ccc(C(=O)N[C@H]4CC[C@H](N5CCN(CC6CC6)CC5)CC4)cc3OC)nc2N1C(C)C [BI6727 (Volasertib)] | 56.9 ± 16% |
| CS(=O)(=O)CCNCc1nc(-c2ccc3ncnc(Nc4ccc(OCc5cccc(C(F)(F)F)c5)cc4)c3c2)cs1 | -8.22 ± 14% |
| NS(=O)(=O)c1ccc(N/N=C2\C(=O)Nc3ccc(C(=O)NCCc4c[nH]cn4)cc32)cc1 | 14.1 ± 4.2% |
| O=c1cc(-c2cccc3c2Sc2ccccc2S3)oc(N2CCOCC2)c1 | 86.2 ± 1.3% |
| O=C(NOCC(O)CO)c1cc(Br)c(F)c(F)c1Nc1ccc(I)cc1F (stereo not drawn) | 100 ± 5.2% |
| C[C@@H](Oc1cc(-n2cnc3ccc(OC[C@@H](O)CO)cc32)sc1C(N)=O)c1ccccc1Cl | -3.67 ± 1.5% |
| CCS(=O)(=O)c1ccc(OC)c(Nc2ncc(-c3cccc(-c4ccccc4F)c3)o2)c1 | 2.03 ± 2.4% |
| O=C1NC(=O)C(c2cccc(Cl)c2)=C1Nc1ccc(Cl)c(C(=O)O)c1 | 9.83 ± 0.41% |
| COc1cc2ncnc(Nc3ccc4c(cnn4Cc4ccccc4)c3)c2cc1OC | -12.1 ± 18% |
| NCC(=O)Nc1ccc(-n2nc(C(F)(F)F)cc2-c2ccc3c(ccc4ccccc43)c2)cc1 | 85.45 ± 0.52% |
| Nc1nccc(C#Cc2cncnc2Nc2ccc(OCc3cccc(F)c3)c(Cl)c2)n1 | 8.9975 ± 0.0066% |
| O=C1Nc2ccc(C(=O)c3ccco3)cc2C1=Cc1cc(Cl)c(O)c(Cl)c1 | 13.9 ± 4.5% |
| COc1cc2nccc(Oc3ccc(NC(=O)NC4CC4)c(Cl)c3)c2cc1C(N)=O [E7080 (Lenvatinib)] | 5.83 ± 14% |
| CCS(=O)(=O)c1cccc(-c2cc(C(=O)NC3CCN(C)CC3)c(C)c3[nH]c4ncc(C)cc4c23)c1 | 31.1 ± 6.9% |
